Assay results: PubChem BioAssay (NCI)
“And” between values parts separate entries of the source, which are not always exact repeats. Identical values can stand only once. The panel holds about 83,000 compounds, 20% with a hit somewhere; the sample as a whole holds those more often.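 Negative percent growth values reflect cell death: -40 means 40% of the cells present at the start died, and -100 means all died.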 The source made the active and inactive calls. How the source made its calls: active means growth percent below 10; inactive means the rest.

How the values were obtained:
Experiment in all cases: NCI-60 one-dose screen, 48 h (100 = growth as untreated, 0 = no growth, -100 = all killed)
Details in all cases: 10 µM unless noted
SR leukemia = test system: SR leukemia
RPMI-8226 leukemia = test system: RPMI-8226 leukemia
OVCAR-8 ovarian = test system: OVCAR-8 ovarian
OVCAR-5 ovarian = test system: OVCAR-5 ovarian
OVCAR-4 ovarian = test system: OVCAR-4 ovarian
IGROV1 ovarian = test system: IGROV1 ovarian
OVCAR-3 ovarian = test system: OVCAR-3 ovarian
NCI/ADR-RES ovarian = test system: NCI/ADR-RES ovarian
HS 578T breast = test system: HS 578T breast
SK-OV-3 ovarian = test system: SK-OV-3 ovarian

Measured: growth

CC(C)(C)c1ccc(O)c(C2CCCCC2)c1
inactive: SR leukemia 84.9% | RPMI-8226 leukemia 83% | OVCAR-8 ovarian 96.3% | OVCAR-5 ovarian 101% | OVCAR-4 ovarian 101% | IGROV1 ovarian 137% | OVCAR-3 ovarian 110% | NCI/ADR-RES ovarian 117%

NC1=CC(=O)c2ccccc2C1=O
inactive: SR leukemia 81.3% | RPMI-8226 leukemia 81.7% | OVCAR-8 ovarian 85.3% | OVCAR-5 ovarian 110% | OVCAR-4 ovarian 87.7% | OVCAR-3 ovarian 82.6% | HS 578T breast 71.6% | NCI/ADR-RES ovarian 88.6%

N[C@H](C(=O)O)[C@@H]1CC(Cl)=NO1
inactive: SR leukemia 21.2% [20 µM] | RPMI-8226 leukemia 28.9% [20 µM] | OVCAR-8 ovarian 30.3% [20 µM] | OVCAR-5 ovarian 28.4% [20 µM] | OVCAR-4 ovarian 48.1% [20 µM] | IGROV1 ovarian 10.8% [20 µM] | OVCAR-3 ovarian 32.4% [20 µM] | HS 578T breast 27.2% [20 µM] | NCI/ADR-RES ovarian 28.4% [20 µM]

CCCCCC(CCCCC)C(=O)O
inactive: SR leukemia 99.7% | RPMI-8226 leukemia 97.3% | OVCAR-8 ovarian 113% | OVCAR-5 ovarian 110% | OVCAR-4 ovarian 106% | SK-OV-3 ovarian 98.4% | OVCAR-3 ovarian 118% | HS 578T breast 104% | NCI/ADR-RES ovarian 117%

O=C(Oc1cccc2cccnc12)c1ccccc1
inactive: SR leukemia 43.7% | RPMI-8226 leukemia 83.3% and 113% | OVCAR-8 ovarian 84.9% and 98.6% | OVCAR-5 ovarian 105% and 107% | OVCAR-4 ovarian 84.6% and 116% | IGROV1 ovarian 113% | HS 578T breast 74.9% and 123% | NCI/ADR-RES ovarian 87% and 106%
7.19% (active) and 115% (inactive): OVCAR-3 ovarian

CCCCCCCCCCCCCCCCCCOP(=O)([O-])OC1CC[N+](C)(C)CC1
inactive: OVCAR-8 ovarian 49.6% | OVCAR-4 ovarian 65.2% | OVCAR-3 ovarian 65.9% and 14% | HS 578T breast 11.8% | NCI/ADR-RES ovarian 73.5% and 54.9%
active: SR leukemia 3.18% and -3.35% | RPMI-8226 leukemia 6.44% and -36.6% | OVCAR-5 ovarian -24.1% and -61.2%

O=C1c2ccccc2C(=O)N1c1ccccc1
inactive: SR leukemia 85.7% | RPMI-8226 leukemia 119% | OVCAR-8 ovarian 98.6% | OVCAR-4 ovarian 105% | IGROV1 ovarian 105% | OVCAR-3 ovarian 108% | HS 578T breast 119% | NCI/ADR-RES ovarian 105%

C/C=C1\SC(=S)NC1=O
inactive: SR leukemia 101% | RPMI-8226 leukemia 101% | OVCAR-5 ovarian 94.9% | OVCAR-4 ovarian 101% | SK-OV-3 ovarian 92.4% | IGROV1 ovarian 105% | OVCAR-3 ovarian 111% | HS 578T breast 104% | NCI/ADR-RES ovarian 107%

O=C(/C=C/c1cccc(Cl)c1)c1ccccc1
active: RPMI-8226 leukemia -30.6% and 0.877%
7.8% (active) and 11.7% (inactive): SR leukemia
inactive: OVCAR-8 ovarian 88.2% and 79.9% | OVCAR-4 ovarian 97.8% and 92.9% | SK-OV-3 ovarian 109% and 98.5% | IGROV1 ovarian 93.7% and 71.8% | OVCAR-3 ovarian 84.9% and 80.5% | HS 578T breast 108% and 107% | NCI/ADR-RES ovarian 105% and 88.8%

CCC(=O)Sc1ccccc1C(=O)Nc1ccc(Cl)cc1
inactive: SR leukemia 26.3% | RPMI-8226 leukemia 35% | OVCAR-8 ovarian 78.8% | OVCAR-4 ovarian 44.5% | SK-OV-3 ovarian 87.3% | IGROV1 ovarian 71.2% | OVCAR-3 ovarian 39.9% | HS 578T breast 54.5% | NCI/ADR-RES ovarian 52.6%

COC(=O)c1nc(=S)[nH]c(C(=O)OC)c1C(=O)c1ccccn1
inactive: RPMI-8226 leukemia 52.8% | OVCAR-5 ovarian 57.9% | OVCAR-4 ovarian 25.3% | SK-OV-3 ovarian 63.2% | IGROV1 ovarian 24.5% | OVCAR-3 ovarian 34.5% | HS 578T breast 70.1%
active: SR leukemia -3.79% | NCI/ADR-RES ovarian 7.03%

Oc1c(Cl)cc(Cl)c2cccnc12
inactive: SR leukemia 32.7% and 31.9% | RPMI-8226 leukemia 50.3% and 50.1% | OVCAR-8 ovarian 41.2% | OVCAR-4 ovarian 50.1% and 45.7% | IGROV1 ovarian 52.9% | OVCAR-3 ovarian 68% and 15.3% | HS 578T breast 72.9% and 52% | NCI/ADR-RES ovarian 27.4% and 29.3%

COc1cc(/C=C(/C)C[N+](=O)[O-])ccc1O
inactive: SR leukemia 34% | RPMI-8226 leukemia 64.3% | OVCAR-8 ovarian 94.7% | OVCAR-4 ovarian 104% | IGROV1 ovarian 44.1% | OVCAR-3 ovarian 85.4% | HS 578T breast 98.7% | NCI/ADR-RES ovarian 102%

c1ccc2c(c1)Nc1cc3ccccc3cc1N2
active: OVCAR-3 ovarian -3.74%
inactive: SR leukemia 29.2% | RPMI-8226 leukemia 18.8% | OVCAR-8 ovarian 29.5% | OVCAR-4 ovarian 32.6% | SK-OV-3 ovarian 63.6% | IGROV1 ovarian 50.6% | HS 578T breast 53.4% | NCI/ADR-RES ovarian 30.5%

Cc1ccc(N=C=C(c2ccccc2)c2ccccc2)cc1
inactive: SR leukemia 22.9% | RPMI-8226 leukemia 16.6% | OVCAR-8 ovarian 70% | OVCAR-4 ovarian 103% | SK-OV-3 ovarian 112% | IGROV1 ovarian 57.2% | OVCAR-3 ovarian 118% | HS 578T breast 91.1% | NCI/ADR-RES ovarian 81.2%

O=C(O)c1ccc2c3c(ncnc13)-c1ccccc1C2=O
active: HS 578T breast 5.48%
inactive: SR leukemia 98.4% | RPMI-8226 leukemia 87.1% | OVCAR-8 ovarian 79.9% | OVCAR-4 ovarian 91.7% | SK-OV-3 ovarian 98% | OVCAR-3 ovarian 83.4% | NCI/ADR-RES ovarian 76.9%

NC(=S)N/N=C\c1nccc2c(C(F)(F)C(F)(F)C(F)(F)F)cccc12
active: SR leukemia -29.4% | RPMI-8226 leukemia -11% | OVCAR-8 ovarian -0.116% | SK-OV-3 ovarian -21.8% | IGROV1 ovarian 5.98% | OVCAR-3 ovarian 4.2% | NCI/ADR-RES ovarian -11.6%
inactive: HS 578T breast 50.7%

COC(=O)[C@@]12OC[C@]34[C@H]([C@@H](O)[C@@H]1O)[C@@]1(C)[C@H](O)C(=O)C=C(C)[C@@H]1C[C@H]3OC(=O)C(OC(C)=O)[C@@H]24 (some centres not stated)
active: SR leukemia -43% | RPMI-8226 leukemia -69.8% | OVCAR-5 ovarian -11.5% | OVCAR-4 ovarian 3.68% | SK-OV-3 ovarian -9.46% | IGROV1 ovarian -58% | OVCAR-3 ovarian -48.4% | HS 578T breast -33%
inactive: NCI/ADR-RES ovarian 16%

Cc1ccc(NS(=O)(=O)c2ccc(C)cc2)cc1
inactive: SR leukemia 91.7% and 97.8% | RPMI-8226 leukemia 83.1% and 95.2% | OVCAR-8 ovarian 97.5% and 92.7% | OVCAR-4 ovarian 93.7% and 106% | SK-OV-3 ovarian 109% and 101% | IGROV1 ovarian 111% and 107% | OVCAR-3 ovarian 105% and 98.9% | HS 578T breast 98.9% and 111% | NCI/ADR-RES ovarian 104% and 99.7%

S=C(N/N=C/c1ccccn1)Nc1ccccn1
inactive: OVCAR-8 ovarian 14.2% | SK-OV-3 ovarian 36.4% | IGROV1 ovarian 27% | HS 578T breast 97.4%
active: SR leukemia -29% | RPMI-8226 leukemia -2.91% | OVCAR-3 ovarian -0.151% | NCI/ADR-RES ovarian 7.98%

OC(CNc1ccnc2cc(Cl)ccc12)CNc1ccnc2cc(Cl)ccc12
active: SR leukemia 2.51%
inactive: RPMI-8226 leukemia 92.6% | OVCAR-8 ovarian 52.5% | OVCAR-4 ovarian 48% | SK-OV-3 ovarian 113% | IGROV1 ovarian 87.6% | OVCAR-3 ovarian 43.6% | HS 578T breast 89% | NCI/ADR-RES ovarian 106%

Cc1ccc2c(ccc3c[n+]4c5ccccc5ccc4n32)c1
active: SR leukemia -12.5% | OVCAR-8 ovarian 3.22% | OVCAR-4 ovarian -35.4% | OVCAR-3 ovarian -43.2%
inactive: RPMI-8226 leukemia 31.7% | HS 578T breast 14.4% | NCI/ADR-RES ovarian 70.3%

Oc1c(Cl)c2ccccc2c2ccccc12
inactive: SR leukemia 99.2% | RPMI-8226 leukemia 102% | OVCAR-8 ovarian 98.4% | OVCAR-4 ovarian 98.1% | SK-OV-3 ovarian 111% | IGROV1 ovarian 117% | OVCAR-3 ovarian 107% | NCI/ADR-RES ovarian 67.6%

O=C(/C=C\c1cc(Br)ccc1O)/C=C/c1cc(Br)ccc1O
inactive: OVCAR-4 ovarian 15.2% | HS 578T breast 37.8%
active: SR leukemia 1.17% | RPMI-8226 leukemia 0.234% | OVCAR-8 ovarian 3.86% | IGROV1 ovarian -16.9% | OVCAR-3 ovarian -81.5% | NCI/ADR-RES ovarian 7.59%

O=C(/C=C/C=C/c1ccccc1)c1ccco1
inactive: SR leukemia 16.7% | RPMI-8226 leukemia 10.8% | OVCAR-8 ovarian 89.1% | OVCAR-4 ovarian 78.7% | SK-OV-3 ovarian 105% | IGROV1 ovarian 64.8% | OVCAR-3 ovarian 85.6% | HS 578T breast 62.6% | NCI/ADR-RES ovarian 91.3%

CC(=Nc1ccc(N(C)C)cc1)c1ccccc1
active: RPMI-8226 leukemia 7.42%
inactive: SR leukemia 32.6% | OVCAR-8 ovarian 25.7% | OVCAR-4 ovarian 69.9% | SK-OV-3 ovarian 73% | OVCAR-3 ovarian 25.3% | HS 578T breast 74.2% | NCI/ADR-RES ovarian 74.7%

COc1ccc(N=N/N=c2\sc3cc(OC)ccc3n2C)cc1
inactive: SR leukemia 88.9% | RPMI-8226 leukemia 77.3% | OVCAR-5 ovarian 98.6% | OVCAR-4 ovarian 108% | SK-OV-3 ovarian 86.3% | IGROV1 ovarian 91.7% | OVCAR-3 ovarian 97.8% | HS 578T breast 96% | NCI/ADR-RES ovarian 109%

O=C1c2ccccc2C(=O)c2sc(Nc3cccc(Cl)c3)nc21
active: SR leukemia 2.67% | RPMI-8226 leukemia 2.31% | OVCAR-5 ovarian -67.4% | OVCAR-4 ovarian -9.21% | IGROV1 ovarian 0.883% | OVCAR-3 ovarian -34.3% | HS 578T breast -8.09% | NCI/ADR-RES ovarian -16.9%
inactive: SK-OV-3 ovarian 86.9%

CNc1ccc2c(c1)c1ccccc1n2C
inactive: SR leukemia 93.9% | RPMI-8226 leukemia 110% | OVCAR-5 ovarian 112% | OVCAR-4 ovarian 108% | SK-OV-3 ovarian 106% | IGROV1 ovarian 109% | OVCAR-3 ovarian 102% | HS 578T breast 118% | NCI/ADR-RES ovarian 102%
